# From the supplement of paper PMC8975748
# Where a name gives a salt, the structure may show the parent alone. ± gives the standard deviation of the averaged measurements.
# Columns and labels:
# [1] = tested on: Saccharomyces cerevisiae BY4741 SeMeCo community; assay: z-score of prototroph abundance vs DMSO median; higher = larger share of this subpopulation than in DMSO controls; conditions: 10 µM; 24 h; SM minimal medium; subpopulation (auxotrophy): Prototroph
# Procedure, shortened: (§1)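 Scoring was based on each subpopulation's abundance, expressed as a z-score against the vehicle-well median. A Saccharomyces cerevisiae BY4741 community with four plasmids, each restoring one auxotrophy and encoding a distinct fluorescent protein, was pre-grown overnight to OD600 1.0, diluted to 0.3, and added at 70 µl to 384-well plates acoustically predosed with library drugs (10 µM final). It then grew 24 h in minimal SM medium before paraformaldehyde fixation and automated confocal microscopy, with single-auxotroph fluorescent strains setting thresholds and autofluorescence correction.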
# [2] = tested on: Saccharomyces cerevisiae BY4741 SeMeCo community; assay: z-score of subpopulation abundance vs DMSO median, subpopulation auxotrophic for M; higher = larger share of this subpopulation than in DMSO controls; conditions: 10 µM; 24 h; SM minimal medium; subpopulation (auxotrophy): M
# Procedure, shortened: as §1
# [3] = tested on: Saccharomyces cerevisiae BY4741 SeMeCo community; assay: z-score of subpopulation abundance vs DMSO median, subpopulation auxotrophic for L; higher = larger share of this subpopulation than in DMSO controls; conditions: 10 µM; 24 h; SM minimal medium; subpopulation (auxotrophy): L
# Procedure, shortened: as §1
# [4] = tested on: Saccharomyces cerevisiae BY4741 SeMeCo community; assay: z-score of subpopulation abundance vs DMSO median, subpopulation auxotrophic for U; higher = larger share of this subpopulation than in DMSO controls; conditions: 10 µM; 24 h; SM minimal medium; subpopulation (auxotrophy): U
# Procedure, shortened: as §1
# [5] = tested on: Saccharomyces cerevisiae BY4741 SeMeCo community; assay: z-score of subpopulation abundance vs DMSO median, subpopulation auxotrophic for H; higher = larger share of this subpopulation than in DMSO controls; conditions: 10 µM; 24 h; SM minimal medium; subpopulation (auxotrophy): H
# Procedure, shortened: as §1
# [6] = tested on: Saccharomyces cerevisiae BY4741 SeMeCo community; assay: z-score of subpopulation abundance vs DMSO median, subpopulation auxotrophic for LU; higher = larger share of this subpopulation than in DMSO controls; conditions: 10 µM; 24 h; SM minimal medium; subpopulation (auxotrophy): LU
# Procedure, shortened: as §1
# [7] = tested on: Saccharomyces cerevisiae BY4741 SeMeCo community; assay: z-score of subpopulation abundance vs DMSO median, subpopulation auxotrophic for LM; higher = larger share of this subpopulation than in DMSO controls; conditions: 10 µM; 24 h; SM minimal medium; subpopulation (auxotrophy): LM
# Procedure, shortened: as §1
# [8] = tested on: Saccharomyces cerevisiae BY4741 SeMeCo community; assay: z-score of subpopulation abundance vs DMSO median, subpopulation auxotrophic for HM; higher = larger share of this subpopulation than in DMSO controls; conditions: 10 µM; 24 h; SM minimal medium; subpopulation (auxotrophy): HM
# Procedure, shortened: as §1
# [9] = tested on: Saccharomyces cerevisiae BY4741 SeMeCo community; assay: z-score of subpopulation abundance vs DMSO median, subpopulation auxotrophic for HU; higher = larger share of this subpopulation than in DMSO controls; conditions: 10 µM; 24 h; SM minimal medium; subpopulation (auxotrophy): HU
# Procedure, shortened: as §1
# [10] = tested on: Saccharomyces cerevisiae BY4741 SeMeCo community; assay: z-score of subpopulation abundance vs DMSO median, subpopulation auxotrophic for UM; higher = larger share of this subpopulation than in DMSO controls; conditions: 10 µM; 24 h; SM minimal medium; subpopulation (auxotrophy): UM
# Procedure, shortened: as §1
# [11] = tested on: Saccharomyces cerevisiae BY4741 SeMeCo community; assay: z-score of subpopulation abundance vs DMSO median, subpopulation auxotrophic for HL; higher = larger share of this subpopulation than in DMSO controls; conditions: 10 µM; 24 h; SM minimal medium; subpopulation (auxotrophy): HL
# Procedure, shortened: as §1
# [12] = tested on: Saccharomyces cerevisiae BY4741 SeMeCo community; assay: z-score of subpopulation abundance vs DMSO median, subpopulation auxotrophic for HLU; higher = larger share of this subpopulation than in DMSO controls; conditions: 10 µM; 24 h; SM minimal medium; subpopulation (auxotrophy): HLU
# Procedure, shortened: as §1
# [13] = tested on: Saccharomyces cerevisiae BY4741 SeMeCo community; assay: z-score of subpopulation abundance vs DMSO median, subpopulation auxotrophic for HLM; higher = larger share of this subpopulation than in DMSO controls; conditions: 10 µM; 24 h; SM minimal medium; subpopulation (auxotrophy): HLM
# Procedure, shortened: as §1
# [14] = tested on: Saccharomyces cerevisiae BY4741 SeMeCo community; assay: z-score of subpopulation abundance vs DMSO median, subpopulation auxotrophic for HUM; higher = larger share of this subpopulation than in DMSO controls; conditions: 10 µM; 24 h; SM minimal medium; subpopulation (auxotrophy): HUM
# Procedure, shortened: as §1
# [15] = tested on: Saccharomyces cerevisiae BY4741 SeMeCo community; assay: z-score of subpopulation abundance vs DMSO median, subpopulation auxotrophic for LUM; higher = larger share of this subpopulation than in DMSO controls; conditions: 10 µM; 24 h; SM minimal medium; subpopulation (auxotrophy): LUM
# Procedure, shortened: as §1
# [16] = tested on: Saccharomyces cerevisiae BY4741 SeMeCo community; assay: z-score of subpopulation abundance vs DMSO median, subpopulation auxotrophic for HLUM; higher = larger share of this subpopulation than in DMSO controls; conditions: 10 µM; 24 h; SM minimal medium; subpopulation (auxotrophy): HLUM
# Procedure, shortened: as §1
# [17] = tested on: Saccharomyces cerevisiae BY4741 SeMeCo community; assay: mean cell size (pixel area) (pixels); higher = larger cells; conditions: 10 µM; 24 h; SM minimal medium
# Procedure, shortened: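 Harmony analysis of automated confocal images of paraformaldehyde-fixed yeast gave the mean cell pixel area per well. The yeast was a Saccharomyces cerevisiae BY4741 community carrying four plasmids, each with a fluorescent marker and each complementing one auxotrophy, incubated for 24 h in SM medium containing drug at a final 10 µM in 384-well plates. Results are averaged over 3 replicates. Same SeMeCo high-content imaging drug screen: Selleck FDA-approved drugs at 10 µM, 24 h in SM medium, 384-well plates, 3 replicates.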
SMILES,z-score of prototroph abundance [1],z-score of subpopulation abundance [2],z-score of subpopulation abundance [3],z-score of subpopulation abundance [4],z-score of subpopulation abundance [5],z-score of subpopulation abundance [6],z-score of subpopulation abundance [7],z-score of subpopulation abundance [8],z-score of subpopulation abundance [9],z-score of subpopulation abundance [10],z-score of subpopulation abundance [11],z-score of subpopulation abundance [12],z-score of subpopulation abundance [13],z-score of subpopulation abundance [14],z-score of subpopulation abundance [15],z-score of subpopulation abundance [16],mean cell size [17]
COCCCOc1ccnc(C[S+]([O-])c2nc3ccccc3[nH]2)c1C (stereo not given) [Rabeprazole],-0.81,-1.07,1.62,0.43,2.01,1.56,-0.33,0.01,0.85,-0.92,1.62,1.71,0.32,0.23,0.63,–,–
Cc1ccc(Sc2ccccc2N2CCNCC2)c(C)c1 [Vortioxetine],–,0.08,-0.09,-0.12,-0.14,-0.19,-0.16,–,0.9,0.26,0.77,0.51,0.2,0.6,-0.16,–,–
COc1ccc(C2CNC(=O)C2)cc1OC1CCCC1 (stereo not drawn) [S- (+)-Rolipram],1.36,-0.3,-0.9,–,-0.73,-0.96,-0.87,-0.72,-0.33,-1.18,-0.58,-1.07,-0.94,-0.99,-1.24,-1.15,–
CCCCC(F)(F)[C@@]1(O)CC[C@H]2[C@@H](CC(=O)[C@@H]2CCCCCCC(=O)O)O1 [Lubiprostone],1.04,-0.11,-1.05,0.27,–,-0.53,-1.08,-0.8,–,-0.29,-0.29,-0.93,-1.01,-1.08,–,–,–
COc1ccc(-c2nc3cc(C4=NNC(=O)CC4C)ccc3[nH]2)cc1 (stereo not given) [Pimobendan],-0.89,0.83,1.93,-0.84,0.76,0.46,1.71,0.78,-0.28,-0.05,0.79,1.42,0.33,0.52,–,–,–
Cc1c(Cl)cccc1Nc1ccccc1C(=O)O [Tolfenamic Acid],–,-0.25,-2.08,–,-1.01,-1.24,-1.47,-1.11,-0.34,-0.9,-0.69,-1.46,-0.79,-0.87,–,-1.09,–
O=C(NCCN1CCOCC1)c1ccc(Cl)cc1,0.89,0.03,1.75,–,-0.65,0.18,1.06,-0.79,–,-1.28,-0.31,0.17,-0.28,–,–,0.73,12.4 ± 0.22
COc1ccc(C[C@H](N)C(=O)N[C@H]2[C@@H](O)[C@H](n3cnc4c(N(C)C)ncnc43)O[C@@H]2CO)cc1 [Puromycin 2HCl],–,0.81,-0.61,0.92,–,-0.06,-0.47,0,0.15,1.61,-0.16,-0.44,-0.12,–,–,–,12.5 ± 0.13
C(=C\c1ccccc1)/CN1CCN(C(c2ccccc2)c2ccccc2)CC1 [Cinnarizine],–,-1.68,0.22,1.39,-0.62,1.38,-0.47,-0.68,1.5,1.3,0.34,1.32,-0.32,–,–,–,12.21 ± 0.081
CCCCCCCCN=C(N)NC(N)=NCc1ccc(Cl)c(Cl)c1 [Olanexidine Hydrochloride semihydrate],-19.3,-3.65,-3.44,–,4.73,2.95,-0.77,13.8,5.71,12.2,11.1,5.73,72.9,–,21.6,213,9.82 ± 0.35
NC[C@H]1O[C@H](O[C@H]2[C@H](O)[C@@H](O[C@H]3O[C@H](CO)[C@@H](O)[C@H](N)[C@H]3O)[C@H](N)C[C@@H]2N)[C@H](O)[C@@H](O)[C@@H]1O [Kanamycin sulfate],-0.43,0.84,1.91,-0.55,1.26,-0.08,1.55,1.34,-0.5,–,1.08,0.63,-0.02,–,0.52,-0.1,11.9 ± 0.26
N#C/C(=C1/SC[C@@H](c2ccc(Cl)cc2Cl)S1)n1ccnc1 [Luliconazole],-8.67,-2.68,-1.35,-0.31,18.4,0.85,1.33,7.54,10.5,11.7,–,5.26,16.8,–,4.52,11.1,12 ± 0.31
C[C@@H]1O[C@@H]1P(=O)(O)O [Fosfomycin Disodium],–,-0.48,0.72,–,0.63,0.6,-0.25,-0.52,0.04,-0.18,0.86,0.52,-0.12,–,0.06,-0.05,12 ± 0.14
CC(=O)O[C@]1(C(C)=O)CC[C@H]2[C@@H]3C[C@H](C)C4=CC(=O)CC[C@]4(C)[C@H]3CC[C@@]21C [Medroxyprogesterone acetate],0.03,0.21,-0.93,0.34,0.12,0.01,-0.1,0.17,0.62,0.34,-0.1,-0.17,-0.12,–,-0.28,-0.36,12.6 ± 0.18
CC[C@@]1(O)C(=O)OCc2c1cc1n(c2=O)Cc2cc3c(CN(C)C)c(O)ccc3nc2-1 [Topotecan HCl],1.13,1.3,0.17,-1.89,0.59,-1.86,0.34,0.51,-2.17,-1.6,0.17,-0.87,0.12,–,-0.62,–,12.5 ± 0.14
